Measured values published in PMC9838217, “Structure of SALL4 zinc finger domain reveals link between AT-rich DNA binding and Okihiro syndrome”.
Substitutions are numbered along the chain they refer to.

What was measured:
Assay in all cases: HT-SELEX; high values mean tight binding
Details in all cases: protein: recombinant; vector His6-GST; dsDNA, one strand shown
SALL4 ZFC4 WT (HT-SELEX) = molecular target: T1, SALL4 ZFC4 WT (HT-SELEX) (Mus musculus, UniProt Q8BX22 870-940)
T1 sequence: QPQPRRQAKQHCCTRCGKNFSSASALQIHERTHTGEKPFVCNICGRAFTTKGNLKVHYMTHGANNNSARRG
Summary of the method: (§1)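 Binding signal is defined as the fold change of each canonical k-mer's read fraction versus the initial random library. Selections used 1 µg of purified recombinant mouse SALL4 zinc finger cluster 4 (residues 870–940) with library DNA (1.5 µg first cycle, 200 ng later) in 100 µl of 10 mM Tris–HCl pH 7.5, 50 mM NaCl, poly(dI-dC) and DTT, for 10 min at room temperature, followed by Ni2+ bead capture, washing and PCR. Up to 6 such cycles were run in triplicate before MiSeq sequencing and 6-mer scanning.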

[1] = molecular target: T2, SALL4 ZFC4 R900W (HT-SELEX) (Mus musculus, UniProt Q8BX22 870-940, R900W)
T2 sequence: T1 sequence with R31W
Summary of the method: as §1

[2] = molecular target: T3, SALL4 ZFC4 G921D (HT-SELEX) (Mus musculus, UniProt Q8BX22 870-940, G921D)
T3 sequence: T1 sequence with G52D
Summary of the method: as §1

| Sequence | binding signal (SALL4 ZFC4 WT (HT-SELEX)) [fold-change vs cycle 0] | binding signal [1] [fold-change vs cycle 0] | binding signal [2] [fold-change vs cycle 0] |
| --- | --- | --- | --- |
| AGGTCC | 0.419 ± 0.0296 | 0.53 ± 0.0164 | 0.632 ± 0.0514 |
| AAGCCT | 0.633 ± 0.0294 | 0.72 ± 0.0269 | 0.848 ± 0.0353 |
| CAATTC | 1.19 ± 0.016 | 1.29 ± 0.063 | 1.25 ± 0.0527 |
| ATTAAC | 2.04 ± 0.0632 | 2.1 ± 0.104 | 1.83 ± 0.178 |
| TCCGAA | 0.618 ± 0.0382 | 0.692 ± 0.0361 | 0.791 ± 0.046 |
| ATGCGA | 0.525 ± 0.0387 | 0.556 ± 0.0155 | 0.689 ± 0.0646 |
| AAGGGA | 0.928 ± 0.0784 | 1.09 ± 0.0682 | 1.03 ± 0.0363 |
| TAGGAA | 1.42 ± 0.0275 | 1.51 ± 0.0439 | 1.41 ± 0.0855 |
| ATATAT | 5.74 ± 0.718 | 2.51 ± 0.217 | 2.2 ± 0.291 |
| AACTTC | 1.37 ± 0.0514 | 1.52 ± 0.0544 | 1.4 ± 0.0625 |
| GAAACC | 0.748 ± 0.0342 | 0.843 ± 0.0163 | 0.916 ± 0.0216 |
| TGCGAA | 0.447 ± 0.0325 | 0.488 ± 0.0122 | 0.618 ± 0.0628 |
| CGGTTA | 0.677 ± 0.0447 | 0.748 ± 0.0385 | 0.801 ± 0.0326 |
| GCTCCA | 0.305 ± 0.0228 | 0.37 ± 0.0101 | 0.505 ± 0.0396 |
| AGCAAG | 0.735 ± 0.0328 | 0.837 ± 0.0375 | 0.888 ± 0.035 |
| CCATCG | 0.385 ± 0.00824 | 0.438 ± 0.0205 | 0.557 ± 0.0511 |
| ATAGGA | 1.48 ± 0.0224 | 1.56 ± 0.056 | 1.45 ± 0.0712 |
| ACGTCA | 0.686 ± 0.00954 | 0.776 ± 0.0221 | 0.847 ± 0.0153 |
| ATGGAC | 0.777 ± 0.0185 | 0.861 ± 0.0318 | 0.938 ± 0.0184 |
| AGTGTC | 0.664 ± 0.023 | 0.81 ± 0.0199 | 0.9 ± 0.0262 |
| CCTGAG | 0.502 ± 0.0217 | 0.614 ± 0.0126 | 0.691 ± 0.0156 |
| AAAAGG | 1.08 ± 0.0719 | 1.25 ± 0.064 | 1.18 ± 0.0579 |
| TACGTA | 1.26 ± 0.0297 | 1.33 ± 0.109 | 1.23 ± 0.0963 |

| Sequence | binding signal (SALL4 ZFC4 WT (HT-SELEX)) [fold-change vs cycle 0] | binding signal [1] [fold-change vs cycle 0] | binding signal [2] [fold-change vs cycle 0] |
| --- | --- | --- | --- |
| GCACAC | 0.35 ± 0.011 | 0.453 ± 0.0146 | 0.583 ± 0.0993 |
| CAATGG | 0.767 ± 0.067 | 0.849 ± 0.0267 | 0.923 ± 0.0362 |
| CGTCTC | 0.379 ± 0.0073 | 0.467 ± 0.0242 | 0.574 ± 0.0434 |
| GAACAC | 0.766 ± 0.0374 | 0.901 ± 0.0255 | 0.932 ± 0.0461 |
| AAACAG | 1.101 ± 0.00341 | 1.27 ± 0.0528 | 1.23 ± 0.0148 |
| ATTCGC | 0.463 ± 0.033 | 0.495 ± 0.0145 | 0.637 ± 0.0822 |
| ACCAAG | 0.816 ± 0.0198 | 0.935 ± 0.0459 | 0.983 ± 0.0112 |
| TACAAA | 1.84 ± 0.0971 | 1.82 ± 0.0757 | 1.67 ± 0.0747 |
| ATTGGA | 1.3 ± 0.0815 | 1.36 ± 0.0818 | 1.33 ± 0.0804 |
| TGGACA | 0.662 ± 0.0418 | 0.761 ± 0.0205 | 0.847 ± 0.0377 |
| AGGAGA | 0.932 ± 0.027 | 1.09 ± 0.059 | 1.06 ± 0.044 |
| CAACCA | 0.686 ± 0.0177 | 0.804 ± 0.0166 | 0.877 ± 0.0338 |
| GTTCGA | 0.639 ± 0.0126 | 0.724 ± 0.0149 | 0.821 ± 0.0291 |
| CATAAA | 2.36 ± 0.2 | 1.79 ± 0.0666 | 1.6 ± 0.121 |
| ACGGAT | 0.764 ± 0.0238 | 0.855 ± 0.00544 | 0.887 ± 0.0254 |
| ATCCAT | 1.62 ± 0.0994 | 1.54 ± 0.0869 | 1.44 ± 0.0984 |
| AGGTGA | 0.887 ± 0.0607 | 0.987 ± 0.0758 | 1.04 ± 0.0735 |
| CGTGTA | 0.651 ± 0.0387 | 0.756 ± 0.0247 | 0.812 ± 0.0246 |
| CCTTAC | 0.944 ± 0.0541 | 1.06 ± 0.0559 | 1.04 ± 0.0333 |
| GTCGTA | 0.571 ± 0.0216 | 0.663 ± 0.0204 | 0.752 ± 0.0439 |
| ACCGGA | 0.381 ± 0.0137 | 0.447 ± 0.0161 | 0.56 ± 0.0517 |
| ATTTAA | 3.2 ± 0.134 | 2.48 ± 0.146 | 2.15 ± 0.212 |
